# Inconclusive results are not listed. Unmarked numbers belong to inactive results. Calls of active or inactive are those of the source. Calls come from the whole dose curve.
# Assay: Cytotoxicity counterscreen for inhibitors of SARS-CoV-2 cell entry (AID 1645845); note: nearly all actives have a fitted effect of over 50% in size
# Conditions: cell viability (SARS-CoV-2 entry assay cells); series mostly up to 57.1 µM; activity change, negative = cytotoxicity: at the top concentration
# Description: Assay Provider: Wei Zheng, Ph.D.
# National Center for Advancing Translational Sciences, National Institute of Health, Rockville, MD.
# SARS-CoV-2 spike protein, within the viral envelope, mediates viral attachment and infection of host cells. The SARS-CoV-2 spike protein specifically binds to the host receptor ACE2 (Angiotensin-converting enzyme 2). This interaction promotes endocytosis of the viral particle, additional events lead to viral-host cell membrane fusion and release of the viral contents, allowing viral replication.
# While SARS-CoV-2 requires BSL-3 facilities for live virus work, pseudo-typed partices (PP) that incorporate SARS-CoV-2 spike proteins without replication elements could facilitate studies on viral entry mechanisms in a BSL-2 setting. This PP cell entry assay could also enable screening of small molecule compound libraries in BSL-2 setting to identify inhibitors of SARS-CoV-2 cell entry. To eliminate false positive compounds, ATP content cytotoxicity assay was screened in the same cell line.
# SEQUENCE No. (e.g., 1, 2, 3, etc.); […] (e.g., Cells, Incubation, Reagent, etc.); VALUE and DESCRIPTION.
# 1. Cells. Seed 1500 HEK293-ACE2 cells (Expi293F with stable expression of human ACE2) in 2 uL/well media (DMEM, 10% FBS, 1x L-glutamine, 1x Pen/Strep, 1 ug/ml puromycin) in white 1536-well assay plates (Greiner #782073).
# 2. Incubation. Incubate at 37 C with 5% CO2 overnight (~16 h).
# 3. Compounds. Dispense 23 nL/well compounds in DMSO via pin transfer.
# 4. Incubation. Incubate for 1 h at 37C 5% CO2.
# 5. Reagent. Dispense 2 uL/well of media (DMEM, 10% FBS, 1x L-glutamine, 1x Pen/Strep, 1 ug/ml puromycin).
# 6. Incubation. Incubate at for 48h at 37C 5% CO2
# 7. Reagent. Dispense 4 uL/well of ATPLite 1step luminescence assay reagent (PerkinElmer #6016739).
# 8. Incubation. Incubate for 15 min at room temperature.
# 9. Detection. Read luminescence signal (Viewlux plate reader, PerkinElmer). Data was normalized with wells containing cells as 100%, and wells without cells (media only control) as 0%.
# % is set by controls: 0 for no effect and ±100 for the full control effect; potency is the fitted concentration of half-maximal effect.
Structure (SMILES),outcome,"activity change, negative = cytotoxicity [%]",Potency
c1ccc(C2(c3ccccc3)CC2C2=NCCN2)cc1 (stereo not given),inactive,,
CCOc1ccn(-c2ccc(F)cc2)c(=O)c1C(=O)Nc1ccc(Oc2ccnc(N)c2Cl)c(F)c1,,2.71,
Cn1c(NCCN(CCO)CCCc2ccc([N+](=O)[O-])cc2)cc(=O)n(C)c1=O,,,inactive
COc1ccccc1O,,-1.97,
CC(C)(C)c1cc(C(=O)O)c(NC(=O)Nc2ccc3[nH]ncc3c2)s1,inactive,,
CC(=O)OCCN1C(=O)c2c(C)nc3ccc(S(=O)(=O)N4CCOCC4)cc3c2C1=O,,4.26,
c1ccc2[nH]ccc2c1,inactive,,
CS(=O)(=O)Oc1ccc2c(NC(N)=O)c(C(=O)c3ccc(Cl)cc3Cl)oc2c1,inactive,,
COc1ccc(OC)c(-c2nnc3ccc(-c4ccc(OC)c(O[C@@H]5CCOC5)c4)nn23)c1,,-20.6,
O=C(O)CCc1ccc(NCc2cccc(Oc3ccccc3)c2)cc1,inactive,,
C[C@@H](Oc1cc(-c2cnn(C3CCNCC3)c2)cnc1N)c1c(Cl)ccc(F)c1Cl,,,25.1 µM (active)
NC(=O)c1ccc(N(C(N)=O)c2c(F)cccc2F)nc1-c1ccc(F)cc1F,,4.12,
Cc1cc(SCc2sc(-c3ccc(C(F)(F)F)cc3)nc2C)ccc1OCC(=O)O,inactive,,
CC[C@@H](C)[C@H](NC(=O)[C@H](CC1CCCCC1)NC(=O)c1ccno1)C(=O)N1CCC2(CCc3ccccc32)CC1,,-17.6,
CCN1C[C@]2(OC(=O)c3ccccc3NC(C)=O)CC[C@H](OC)[C@@]34[C@H]5CC6[C@@H](OC)C[C@](O)(C(C[C@@H]23)[C@@H]14)[C@@]5(O)[C@@H]6OC,inactive,,
CN[C@@H](C)C(=O)N[C@H]1CCCC[C@H]2CC[C@@H](C(=O)N[C@@H](c3ccccc3)c3cn(CCCCc4ccc(CCCCn5cc([C@@H](NC(=O)[C@@H]6CC[C@@H]7CCCC[C@H](NC(=O)[C@H](C)NC)C(=O)N76)c6ccccc6)nn5)cc4)nn3)N2C1=O,,-9.37,
OCCn1cc(-c2cnc3nnn(Cc4ccc5ncccc5c4)c3n2)cn1,inactive,,
Cc1cc([C@@H](C)Nc2ccccc2C(=O)O)c2nc(N3CCOCC3)cc(=O)n2c1,,3.13,
Cc1c(C(=O)Nc2cccc(C(F)(F)F)c2)cc(-c2ccccc2)n1CCCN1CCOCC1,,-3.31,
NCCS,,4.6,

Structure (SMILES),outcome,"activity change, negative = cytotoxicity [%]",Potency
CC(=O)c1c(C)c2cnc(Nc3ccc(N4CCNCC4)cn3)nc2n(C2CCCC2)c1=O,,,inactive
CCCC[N+]1(C)[C@H]2CC(OC(=O)[C@H](CO)c3ccccc3)C[C@H]1[C@H]1O[C@H]12 (stereo not given in full),inactive,,
CC(C)c1ccc2c(c1)c(SC(C)(C)C)c(CC(C)(C)C(=O)O)n2Cc1ccc(Cl)cc1,,4.37,
CCN(CC)CCn1c(=O)c(Cc2ccc(OC)cc2)nc2ccccc21,inactive,,
C1Cc2[nH]nc(-c3nn[nH]n3)c2C1,inactive,,
CCOc1cc(NC(C)=O)ccc1C(=O)OC,,1.27,
Cc1nnc(C(C)C)n1C1CC2CCC(C1)N2CC[C@H](NC(=O)C1CCC(F)(F)CC1)c1ccccc1 (stereo not given in full),,,inactive
COc1ccc(-c2c(-c3ccc(O)cc3O)n[nH]c2C)cc1,,-14.1,
C[C@@H]1CCN(C(=O)CC#N)C[C@@H]1N(C)c1ncnc2[nH]ccc12,,,inactive
Cc1cc(C(=O)NNCc2ccccc2)no1,inactive [at 114 µM],,
CC(=O)N[C@@H](Cc1ccc(O)cc1)C(=O)O,,-5.49,
Cn1cc(-c2[nH]c3cc(NC(=O)[C@H](N)C4CCCCC4)cc4c3c2C=NNC4=O)cn1,,,15.8 µM (active)
CN(C(=O)C(Cl)Cl)c1ccc(OC(=O)c2ccco2)cc1,,1.42,
CC(C)Oc1cc(Nc2nc(N[C@@H](C)c3ccc(F)cn3)ncc2Cl)[nH]n1,,-6.28,
Nc1ccccc1NC(=O)c1ccc(CNC(=O)OCc2cccnc2)cc1,,-28,
CC(C)(C)c1cnc(CSc2cnc(NC(=O)C3CCNCC3)s2)o1,,-28.6,
CC1=C(C/C=C(\C)CCC[C@H](C)CCC[C@H](C)CCCC(C)C)C(=O)c2ccccc2C1=O,,1.4,
C[C@@H](N)C(=O)O,,1.12,
Cc1ccccc1-n1c(Cn2ncc3c(N)ncnc32)nc2cccc(C)c2c1=O,inactive,,
CCCS(=O)(=O)Nc1ccc(F)c(C(=O)c2c[nH]c3ncc(Cl)cc23)c1F,inactive,,

# — PubChem BioAssay (NCATS)
